Screens as filed in PubChem.
Hits are enriched below; roughly 2.4% of the tested compounds scored in any of these assays.
FEN1 inh = qHTS Assay for the Inhibitors of Human Flap endonuclease 1 (FEN1). actives 0.35% (n = 390,000). Recombinant FEN1 flap cleavage, fluorescence, 15 min. P39748. Potency, µM (top dose mostly 114 µM), without a hit: at the highest dose activity change, negative = inhibition, hits mostly inhibitors; note: % is set by controls: 0 for no effect and ±100 for the full control effect; nearly all actives have a fitted effect of over 65% in size
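Nuclease activity of 10 nM FEN1 was measured after 15 min of room-temperature exposure to titrated compounds, by adding 50 nM flap substrate and reading plates at 0 and 15 min.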
POLI inh = qHTS for Inhibitors of Polymerase Iota. DNA polymerase iota (Homo sapiens), Q9UNA4. Pol iota fluorescent replication assay, 10 min. Potency, µM (series often up to 115 µM), for the others: top-dose activity, negative = inhibition, actives largely listed as inhibitors. actives 1% (n = 390,000)
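Pol iota at 10 nM preincubated 15 min with compounds at room temperature; reaction started with fluorescent substrate, 50 nM final. Fluorescence read kinetically at 0 and 10 min; buffer-only wells as negative control.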
POLB inh = qHTS Assay for Inhibitors of DNA Polymerase Beta. actives 1.3% (n = 340,000). Potency, µM (top dose mostly 114 µM), inactives show at the top dose activity change, negative = inhibition, most hits filed as inhibitors. P06746. Pol beta primer extension/strand displacement, fluorescence kinetic. AID 485314, 2010; note: % is set by controls: 0 for no effect and ±100 for the full control effect
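10 nM enzyme + cpd, 15 min RT; start with substrate 50 nM final; read 0 min and after 10 min RT. Corrected, normalized data; 4-parameter Hill curve fit.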
WRN inhibitor = qHTS for Inhibitors of WRN Helicase; Bifunctional 3'-5' exonuclease/ATP-dependent helicase WRN (Homo sapiens), Q14191; WRN helicase unwinding, fluorescent forked duplex, kinetic; Potency, µM (series often up to 114 µM), without a hit: at the top dose activity change, negative = inhibition, usual class: inhibitors; actives 0.46% (n = 360,000); note: % is set by controls: 0 for no effect and ±100 for the full control effect; nearly all actives have a fitted effect of over 55% in size
Target sequence (Q14191 whole entry, looked up): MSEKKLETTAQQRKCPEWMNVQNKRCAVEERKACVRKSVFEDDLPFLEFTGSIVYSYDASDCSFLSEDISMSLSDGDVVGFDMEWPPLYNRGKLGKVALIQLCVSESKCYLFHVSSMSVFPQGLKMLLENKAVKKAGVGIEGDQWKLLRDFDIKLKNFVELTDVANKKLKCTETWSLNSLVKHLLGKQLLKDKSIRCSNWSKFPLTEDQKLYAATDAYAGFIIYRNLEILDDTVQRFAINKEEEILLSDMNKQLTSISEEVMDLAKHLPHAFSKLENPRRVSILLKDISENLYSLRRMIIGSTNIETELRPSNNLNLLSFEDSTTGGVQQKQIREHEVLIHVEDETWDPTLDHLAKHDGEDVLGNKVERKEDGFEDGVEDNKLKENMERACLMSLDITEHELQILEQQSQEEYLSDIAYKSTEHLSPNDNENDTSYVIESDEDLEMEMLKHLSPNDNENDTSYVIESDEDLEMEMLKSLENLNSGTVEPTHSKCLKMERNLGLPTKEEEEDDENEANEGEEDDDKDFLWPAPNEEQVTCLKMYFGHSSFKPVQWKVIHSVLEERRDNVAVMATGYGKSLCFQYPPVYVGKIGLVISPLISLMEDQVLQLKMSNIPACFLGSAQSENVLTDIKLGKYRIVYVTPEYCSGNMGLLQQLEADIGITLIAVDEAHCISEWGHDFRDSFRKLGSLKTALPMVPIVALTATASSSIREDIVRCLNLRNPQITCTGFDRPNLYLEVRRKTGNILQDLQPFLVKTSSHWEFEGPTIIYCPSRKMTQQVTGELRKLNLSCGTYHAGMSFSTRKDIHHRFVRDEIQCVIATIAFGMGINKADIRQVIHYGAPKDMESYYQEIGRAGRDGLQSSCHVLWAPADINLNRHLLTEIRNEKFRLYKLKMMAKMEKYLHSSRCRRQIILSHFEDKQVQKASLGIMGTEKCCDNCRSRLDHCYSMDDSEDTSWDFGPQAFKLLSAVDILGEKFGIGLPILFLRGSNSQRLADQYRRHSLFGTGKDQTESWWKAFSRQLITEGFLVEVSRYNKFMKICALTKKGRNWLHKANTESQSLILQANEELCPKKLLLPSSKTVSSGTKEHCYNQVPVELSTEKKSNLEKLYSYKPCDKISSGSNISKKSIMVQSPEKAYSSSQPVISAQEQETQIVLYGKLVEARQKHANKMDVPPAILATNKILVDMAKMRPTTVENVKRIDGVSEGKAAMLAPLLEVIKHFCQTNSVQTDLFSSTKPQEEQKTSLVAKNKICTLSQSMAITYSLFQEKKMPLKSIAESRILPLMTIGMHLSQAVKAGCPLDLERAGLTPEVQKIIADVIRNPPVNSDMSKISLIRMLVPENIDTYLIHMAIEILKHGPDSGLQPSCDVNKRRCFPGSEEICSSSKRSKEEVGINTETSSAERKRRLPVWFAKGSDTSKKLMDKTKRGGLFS
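WRN at 20 nM final preincubated with compound 15 min at room temperature; reaction started with 100 nM fluorophore/quencher forked duplex oligonucleotide and 2 mM ATP final. Unwinding followed kinetically by red fluorescence (ex 525, em 598 nm).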
Pol kappa inh = qHTS for Inhibitors of Polymerase Kappa. Potency, µM (top dose mostly 107 µM), for inactives: at the top dose activity, negative = inhibition, actives largely listed as inhibitors. purified Pol kappa, fluorescent DNA synthesis assay, 10 min. actives 0.53% (n = 400,000). DNA polymerase kappa (Homo sapiens), Q9UBT6. AID 588579, 2011; note: % is set by controls: 0 for no effect and ±100 for the full control effect
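Inhibition of 10 nM Pol kappa is measured by a fluorescent read-out at 0 and 10 min following addition of 50 nM substrate (final), with a 15-min room-temperature compound preincubation.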
POLH inh = qHTS for Inhibitors of Polymerase Eta | recombinant Pol eta, fluorescent DNA replication assay | AID 588591, 2011 | DNA polymerase eta (Homo sapiens), Q9Y253 | Potency, µM (series often up to 114 µM), without a hit: at the highest dose activity change, negative = inhibition, usual class: inhibitors | actives 1.2% (n = 390,000); note: % is set by controls: 0 for no effect and ±100 for the full control effect
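Pol eta (10 nM) was preincubated with compounds for 15 min at room temperature, after which fluorescent replication substrate (50 nM final) was added to start the reaction. Fluorescence was read kinetically at 0 and 10 min.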
Active calls of the source: *; ? = inconclusive; · = no result shown; [ ] = dose if it differs, or a comment. Calls come from the whole dose curve; as a rule, active = well fitted curve in the direction sought with a large enough effect; inconclusive = small, poorly fitted or top-dose-only effect, or another doubt; inactive = no such curve, though single readings can be large; an effect the other way counts as inactive or inconclusive. Potency is the fitted concentration of half-maximal effect.

SMILES	FEN1 inh	POLI inh	POLB inh	WRN inhibitor	Pol kappa inh	POLH inh
O=C(CC1SC(=O)N(c2ccccc2)C1=O)Nc1ccccc1 (configuration not stated)	11.9%	?	10.2%	39.8µM*	-4.3%	-10.4%
O=C(OCc1ccc([N+](=O)[O-])cc1)C1CC(=O)N(CCc2ccccc2)C1 (configuration not stated)	-1.6%	8.6%	·	-17.7%	-13.7%	-7.3%
COc1ccc(CCN2C(=O)N(c3ccc(C)cc3)C(=O)C2CC(=O)Nc2ccc(OC)cc2)cc1 (configuration not stated)	-20.8%	-12.0%	-0.6%	·	-22.2%	-13.9%
CC1=C(C(=O)N(C(C)C)C(C)C)CC(CC(=O)NCCN2CCOCC2)C(=O)N1Cc1ccccc1 (configuration not stated)	·	·	·	4.7%	·	-15.5%
COc1cc(NC(=O)C2CCCN(S(=O)(=O)c3ccc4c(c3)CCCN4C(C)=O)C2)cc(OC)c1 (configuration not stated)	6.3%	-1.7%	3.2%	-25.9%[57.1 µM]	-15.1%	-10.4%
O=C(O)c1cc(N/N=C/c2cccs2)ccc1Cl	·	·	22.4µM*	·	·	·
COc1ccc(-c2ccc(CCC(=O)O)n2NC(N)=O)cc1	2.2%	2.5%	6.4%	-5.3%	-9.3%	-4.5%
CN1C(=O)/C(=C/c2ccc(OCc3ccc(C(=O)O)cc3)c(Cl)c2)NC1=S	-27.2%	72.3%	35.5µM*	?	-2.2%	?
CCOC(=O)C(=O)Nc1c(C(=O)Nc2cccc(F)c2)oc2ccccc12	33.6%	29.2%	-1.0%	·	1.3%	-7.7%
COC(=O)c1ccccc1NC(=O)Cn1c(=O)n(CCCCC(=O)NCc2ccc3c(c2)OCO3)c(=O)c2ccccc21	-12.1%	6.3%	16.2%	·	2.7%	-6.7%
O=C(NC(Cc1ccccc1)C(=O)O)/C(=C\c1ccco1)NC(=O)c1ccccc1 (configuration not stated)	-2.5%	?	39.8µM*	-27.2%[57.1 µM]	-26.8%	14.1µM*
O=C(CSc1ncnc2ccccc12)NCc1ccco1	2.6%	?	25.1µM*	-28.2%	-7.4%	?
O=C(O)CCc1ccc(-c2cccs2)o1	-16.2%	39.8µM*	-21.1%	?	?	44.7µM*
C[C@@H]1CN([C@H](C)CO)C(=O)CCCn2nncc2CO[C@H]1CN(C)S(=O)(=O)c1ccc2ccccc2c1	·	·	·	2.8%	·	-5.4%
OCCCNC(=S)Nc1ccc2nccnc2c1	39.8µM*	14.1µM*	49.9%	6.9%	-8.0%	1.1%
COc1cccc(CNC(=O)C2CCN(S(=O)(=O)c3c(C)noc3/C=C/c3cccs3)CC2)c1	-5.7%	?	11.2%	·	-9.8%	-2.0%
Cc1ccc2c(c1)c(=O)c1ccccc1n2CCCC(=O)Nc1ccc(Cl)c(Cl)c1	-9.3%	22.7%	3.7%	·	1.2%	-13.5%
Nc1cccc2c1C(=O)N(C(=O)/C=C/c1cccc(Br)c1)C2=O	-8.8%	11.2µM*	9.4%	-28.1%	-8.1%	?
CC(=O)Nc1cccc(C(=O)/C=C/c2ccc(N(C)C)cc2)c1	?	22.4µM*	50.1µM*	?	?	?
COc1cccc(-n2nnnc2S(C)(=O)=O)c1	-11.9%	14.2%	7.7%	50.1µM*	-15.6%	-4.4%
O=C(N/N=C/c1ccc([N+](=O)[O-])o1)c1sc2ccccc2c1Cl	39.8µM*	20µM*	?	-20.1%	50.1µM*	?
Nc1cc2nsnc2cc1Br	?	3.55µM*	?	?	-19.0%	3.55µM*
O=C(CCN1C(=O)/C(=C/c2ccc(F)cc2)SC1=S)Nc1cc([N+](=O)[O-])ccc1O	-2.2%	?	44.7µM*	-4.2%	-9.1%[60.1 µM]	-0.3%
O=C(Nc1nnc(-c2ccco2)o1)c1ccc(N2C(=O)CCC2=O)cc1	5.2%	22.4µM*	?	-23.8%	-32.0%	-3.5%
Cc1ccnc(NS(=O)(=O)c2ccc(NC(=O)Cc3cccs3)cc2)n1	?	14.1µM*	20µM*	39.8µM*	31.6µM*	2.51µM*
Nc1nnc(CC(=O)N/N=C/c2cccc([N+](=O)[O-])c2)s1	-4.7%	12.3%	29.9%	-36.7%	-4.3%	-20.3%
CN(C)c1ccc(C=C2C=C(c3ccccc3)OC2=O)cc1	·	·	·	-15.2%	·	-17.9%
